From PubChem
SMN2 splice up = SMN2 splice variant enhancement | 2.8% of 210,000 active | AID 1458 | Potency, µM (titrated, usually from 46.1 µM), for the others: at the top dose activity change, positive = activation, usual class: activators | HEK293 SMN2-luciferase splicing reporter, luminescence, 30-36 h; note: % of control where 0% means no effect; nearly all actives have a fitted effect of over 55% in size
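qHTS luciferase splicing reporter: luminescence rises when SMN2 exon 7 is included in transfected HEK293 cells. Compound exposure lasted 30-36 h at 37C, with 4.5 mM final sodium butyrate as control, followed by a ONE-Glo read.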
FLuc modulator = firefly luciferase modulation, counter-screen for miR-21 project; 6.9% of 360,000 active; Potency, µM (top dose mostly 57.5 µM), for inactives: top-dose activity change, negative = inhibition, most hits filed as inhibitors; purified FLuc, Km substrates, luminescence inhibition; P08659; AID 588342;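 note: plate controls were vehicle for no effect and reference inhibitor for full effect; nearly all actives have a fitted effect of over 55% in size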
Target sequence (P08659 whole entry, looked up): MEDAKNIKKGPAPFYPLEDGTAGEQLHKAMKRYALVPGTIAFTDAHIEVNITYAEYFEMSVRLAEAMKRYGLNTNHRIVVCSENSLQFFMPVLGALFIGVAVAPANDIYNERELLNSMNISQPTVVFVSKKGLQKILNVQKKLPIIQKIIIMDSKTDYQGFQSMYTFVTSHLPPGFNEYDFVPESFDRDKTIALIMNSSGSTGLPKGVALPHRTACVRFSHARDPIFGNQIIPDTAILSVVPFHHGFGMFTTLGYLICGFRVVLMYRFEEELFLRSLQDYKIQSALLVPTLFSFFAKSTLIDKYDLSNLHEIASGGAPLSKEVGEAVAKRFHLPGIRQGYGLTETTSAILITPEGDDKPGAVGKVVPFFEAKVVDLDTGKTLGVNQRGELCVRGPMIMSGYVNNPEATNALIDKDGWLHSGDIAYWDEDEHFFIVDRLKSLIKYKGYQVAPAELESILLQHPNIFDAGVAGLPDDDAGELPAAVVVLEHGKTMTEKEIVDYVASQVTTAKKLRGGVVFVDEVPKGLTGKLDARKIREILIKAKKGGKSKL
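Purified P. pyralis luciferase, 10 nM final, with Km-level 10 uM D-luciferin and 10 uM ATP in 50 mM Tris acetate pH 7.5, 10 mM Mg acetate, 0.01% Tween-20, 0.05% BSA; 6-point qHTS titration about 60 µM downward; luminescence read.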
ELG1 genotox = genotoxicity induction in ELG1-luciferase HEK293T cells | HEK293T ELG1-luciferase reporter, luminescence, 16 h | Potency, µM (doses to about 46 µM), inactives show at the top dose activity change, positive = activation, usual class: activators | 1.3% of 330,000 active | AID 504466; note: % of control where 0% means no effect; nearly all actives have a fitted effect of over 60% in size
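After overnight (16 hr) compound treatment at 37 °C, ELG1-luciferase HEK293T cells were lysed with ONE-Glo; luminescence quantified 30 min later at room temperature.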
Luc counter = blocks Kinase-Glo luciferase, a counter-screen artifact | Q27757 | Kinase-Glo luciferase, ATP luminescence, 8 min | Potency, µM (highest dose often 38.3 µM), without a hit: top-dose activity change, negative = inhibition, actives largely listed as inhibitors | 0.28% of 200,000 active | AID 1379; note: % is set by controls: 0 for no effect and ±100 for the full control effect; nearly all actives have a fitted effect of over 60% in size
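Inhibition of Kinase-Glo luciferase light generation was assessed at 10 uM ATP in pH 7.2 imidazole buffer, with luminescence measured after eight minutes at ambient temperature.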
NPC1 promoter act = activators of NPC1 promoter; Huh7 NPC1 promoter luciferase reporter, 24 h; Potency, µM (doses to about 9.22 µM), without a hit: top-dose activation, actives largely listed as activators; 2.4% of 320,000 active; AID 485313; note: % of control where 0% means no effect; nearly all actives have a fitted effect of over 60% in size
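Luminescence from an NPC1 promoter-driven luciferase reporter in stably transfected Huh7 cells was measured after 24 h compound treatment at 37 °C, followed by 10 min ambient incubation with luciferase detection reagent.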
Rab9 prom act = activators of Rab9 promoter. 2.8% of 320,000 active. Huh7 Rab9 promoter-luciferase reporter, luminescence, 24 h. AID 485297. Potency, µM (top dose mostly 9.22 µM), inactives show at the top dose activation, negative = inhibition, hits mostly activators; note: % of control where 0% means no effect; nearly all actives have a fitted effect of over 60% in size
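Using Huh7 cells stably transfected with Rab9 promoter–luciferase, compounds were incubated 24 h at 37 °C, 5% CO2; luciferase luminescence was read 10 min after reagent addition.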
An asterisk follows results filed as active; ? = inconclusive; . = no result shown; [ ] = dose if it differs, or a comment. Most compounds without a hit are left out; they make up all but 7.3% or so of the library. Calls come from the whole dose curve; as a rule, active = well fitted curve in the direction sought with a large enough effect; inconclusive = small, poorly fitted or top-dose-only effect, or another doubt; inactive = no such curve, though single readings can be large; an effect the other way counts as inactive or inconclusive. Potency is the fitted concentration of half-maximal effect.

SMILES | SMN2 splice up | FLuc modulator | ELG1 genotox | Luc counter | NPC1 promoter act | Rab9 prom act
Cc1ccc(C(=O)Nc2ccc(N3CCN(S(C)(=O)=O)CC3)cc2)cc1C | . | 6.5% | -2.2% | -3.5% | 0.0% | 1.3%
O=C(Nc1ccc(N2CCN(C(=O)c3ccco3)CC2)cc1)c1cc(Br)ccc1Cl | . | . | -10.6% | . | -19.3% | -18.2%
CCN(CC)c1ccc(NC(=O)c2ccco2)cc1 | 3.16µM* | 3.01µM* | 1.84µM* | 3.7% | 1.58µM* | ?
CCOC(=O)N1CCN(C(=O)c2ccc3c(c2)N(C)C(=O)/C(=C\c2ccc(OCC)c(OC)c2)S3)CC1 | . | ? | -2.5%[9.26 µM] | . | -7.7% | -5.3%
COc1cccc(C(=O)/C=C/Nc2cc(C)ccc2O)c1 | . | 2.69µM* | ? | -3.5% | -5.0% | -12.1%
COCCNC(=O)c1ccc2c3n(nc2c1)-c1ccccc1CO3 | . | 3.79µM* | ? | . | 1.12µM* | 1µM*
O=C(CCC(=O)N1CCOc2ccccc21)N1CCN(c2ccccc2)CC1 | . | 4.5% | -1.3% | . | -6.0% | 11.5%
CC(C)(C)c1ccc(/C=N/NC(=S)NC2CCCCC2)cc1 | -33.9% | ? | 4.2% | 1.6% | -4.8% | -0.5%
N#Cc1nc(COc2ccc(Br)cc2)oc1N1CCN(Cc2ccccc2)CC1 | -10.0% | -0.3% | -5.9% | -7.4% | 0.6% | -10.1%
C=CCn1c(SCC(=O)Nc2sccc2C(N)=O)nc2ccccc2c1=O | -24.2% | 0.2% | -0.6% | -3.7% | -4.1% | -8.1%
CCCNS(=O)(=O)c1ccc(OCC(=O)N2CCc3ccccc3C2)c(C)c1 | . | 2.1% | -4.4% | . | -6.6% | 0.5%
O=C(Cn1nnc(-c2ccccc2F)n1)N1CCCCC1 | . | ? | ? | . | 3.16µM* | 2.51µM*
C(=N\Nc1nc2ccccc2[nH]1)/c1cccc2nccnc12 | . | ? | ? | . | -4.7% | -4.0%
COc1cc(C(=O)OCC(=O)c2cc(C)n(CC3CCCO3)c2C)cc(OC)c1C (stereo not drawn) | . | 16.9µM* | 3.2% | . | 3.3% | 5.3%
CC(=O)c1cccc(NC(=O)COC(=O)c2ccccc2C)c1 | . | 21.3µM* | ? | . | ? | 26.7%
c1ccc(CSc2nnc(NC3=NCCCCC3)s2)cc1 | 15.1% | 16.9µM* | ? | -2.4% | ? | 3.98µM*
O=C(Nc1ccc(CN2CCOCC2)cc1)c1ccc(-c2ccc(Cl)cc2Cl)o1 | -54.6% | ? | -8.9% | -1.7% | -11.0% | -16.5%
O=C(NCCc1ccccc1)c1nc2nc(-c3cccs3)cc(C(F)(F)F)n2n1 | ? | -19.9% | -7.8% | -3.0% | 11.9% | 13.7%
CCc1c(C)nc(Nc2nc(C)c3ccc(OC)cc3n2)[nH]c1=O | -22.8% | ? | ? | -3.0% | 16.4% | ?
CN(C(=O)c1ccc(NC(=O)c2ccco2)cc1)c1ccccc1 | . | 16.9µM* | ? | . | ? | ?
O=C(N/N=C/c1cccc([N+](=O)[O-])c1)c1cccc2cc[nH]c12 | 17.4% | 6.8% | 7.2% | 1.1% | -0.2% | 1.3%
COc1cc(/C=N/NC(=O)c2cccc(NC(=O)c3ccccc3Cl)c2)ccc1O | -6.6% | 15.1µM* | -9.3% | 0.7% | 4.9% | -4.6%
O=C(O/N=C\c1ccc(N2CCCCC2)c([N+](=O)[O-])c1)c1ccc(Cl)cc1Cl | -8.6% | -1.2% | -2.5% | 3.9% | -4.1% | -8.0%
Cc1ccc(/C=C/c2nc3ccccc3[nH]2)o1 | 3.98µM* | 0.849µM* | ? | 12.6µM* | 0.708µM* | 0.447µM*
CCc1oc2ccccc2c1C(=O)CCN1CCCCC1 | -2.2% | -0.5% | -4.3% | -5.0% | 1.9% | -4.3%
Cc1ccc(NC(=S)NC(=O)c2ccccc2)cc1NC(=S)NC(=O)c1ccccc1 | . | -17.2% | ? | . | ? | 1.78µM*
COc1cccc(-n2ccn(CC(=O)NCCc3ccccc3)c(=O)c2=O)c1 | . | 0.4% | -0.1%[9.26 µM] | . | 3.3% | -2.1%
O=c1c(-c2ccc(F)cc2)nc2cnc(Oc3ccccc3)nc2n1C[C@H]1CCCO1 | -29.1% | . | . | -2.1% | . | .
O=C(Nc1nnc(-c2ccccc2)s1)c1ccc(F)cc1 | ? | -12.4% | ? | 1.0% | ? | 1.41µM*
